Assay [1] concerns XIP peptide (Xip251-270) binding. Description: XIP fragment 251-270 binding compounds – biochemical, small-molecule microarray, fluorescence 635/667 nm, 0.1 µg/mL protein, primary screen (AID 1182). The following applies: fluorescent protein binding, 635 nm, higher = more signal, called active from +8 up or from −8 down.
In the next assay the test system is XIP peptide (Xip251-270). Description: compounds binding XIP fragment 251-270 – biochemical, small-molecule microarray, fluorescence 635/667 nm, 0.5 µg/mL protein, primary screen (AID 1183). To be noted: fluorescence 635 nm, higher = more signal.
Assay [2] is described as follows: blood-stage malaria parasite viability loss – strain 3D7, DAPI fluorescence, 100 nL, primary screen (AID 1184).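 Note: parasites grown inside human red blood cells in medium with human serum.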 The following applies: P. falciparum 3D7 growth, 3 d, higher = more signal.
For assay [3], the target named is Homeobox protein Hox-A13 (Mus musculus) (UniProt Q62424). Description: disruptors of Hoxa13 oligonucleotide interaction – biochemical, fluorescence polarization, labeled oligonucleotide, primary screen (AID 1185). To be noted: Hoxa13:DNA binding, 15 min, higher = more signal, called active from +8 up or from −8 down.
The nature of assay [4]: blockers of DNA damage checkpoint Chk1 activation – imaging, HeLa, hydroxyurea, phospho-Chk1 antibody, percent positive cells, primary screen (AID 1186). The following applies: hydroxyurea-induced phospho-Chk1 immunofluorescence imaging, higher = more signal.
Assay [5] in a line: blockers of DNA damage checkpoint Chk1 activation – imaging, HeLa, hydroxyurea, phospho-Chk1 nuclear intensity, primary screen (AID 1187). To be noted: hydroxyurea-induced phospho-Chk1 immunofluorescence imaging, higher = more signal.

SMILES strings stand for the structures. The source made the active and inactive calls. Unless noted, the rule behind the calls is not given here.

Homeobox protein Hox-A13 (Mus musculus), sequence (Q62424 whole entry, looked up): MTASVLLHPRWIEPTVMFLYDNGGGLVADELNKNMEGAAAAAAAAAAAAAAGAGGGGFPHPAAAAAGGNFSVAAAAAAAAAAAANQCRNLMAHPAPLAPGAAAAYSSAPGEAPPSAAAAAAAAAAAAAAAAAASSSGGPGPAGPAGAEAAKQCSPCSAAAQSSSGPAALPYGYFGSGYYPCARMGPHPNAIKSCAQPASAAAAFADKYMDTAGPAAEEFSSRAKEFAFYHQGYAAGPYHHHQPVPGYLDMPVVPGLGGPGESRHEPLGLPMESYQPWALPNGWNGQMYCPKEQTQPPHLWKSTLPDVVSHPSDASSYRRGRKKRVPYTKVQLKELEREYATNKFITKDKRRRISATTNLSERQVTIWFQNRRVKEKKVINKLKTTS

Turning to `CCOC(=O)C=Cc1cc([N+](=O)[O-])ccc1O`, the composite z-score in assay [1] is -0.0238 (inactive); with XIP peptide (Xip251-270), -0.466. In addition, the z-score in assay [2] was -1.14; in assay [3], 0.98 (inactive); in assay [4], -0.818 (inactive); in assay [5], -1.46 (inactive).
As to `C=CC[C@]1(C(=O)N2CCCCC2)N=C(c2ccc(OCCCO)cc2)O[C@H]1c1ccccc1`, the composite z-score in assay [1] is 0.754 (inactive); in the assay with XIP peptide (Xip251-270), 0.807. Besides, the z-score in assay [2] is -2.03; in assay [3] it was -5.69 (inactive); in assay [4], -0.0473 (inactive); in assay [5], 0.452 (inactive).
`C[N+](C)(C)CCCC[C@@H]1NC(=O)[C@@H]2C[C@H](C(=O)NCCCCCN)[C@H](c3cccc(OCCO)c3)N2C1=O`: the composite z-score is -0.442 (inactive) in assay [1] and 0.572 in the assay with XIP peptide (Xip251-270). Besides, the z-score in assay [2] is 0.137; in assay [3], -3.6 (inactive); in assay [4], -0.86 (inactive); in assay [5], -0.231 (inactive).
As for `COc1cc2c(cc1O)C=[N+](Cc1cccc(OC(F)(F)F)c1)CC2`, the composite z-score in assay [1] is -0.103 (inactive); in the assay with XIP peptide (Xip251-270), 0.0686. For the same molecule, the z-score in assay [2] is -1.94; in assay [3], -3.45 (inactive); in assay [4], -0.0564 (inactive); in assay [5] it was -0.707 (inactive).
In the case of `O=C(O)[C@@]1(CCS(=O)(=O)c2ccccc2)COC(c2ccc(OCCCO)cc2)=N1`, the composite z-score in assay [1] was -0.0596 (inactive); in the assay on XIP peptide (Xip251-270), -0.271. Moreover, the z-score is 0.917 in assay [2], -2.82 (inactive) in assay [3], -0.333 (inactive) in assay [4] and -0.52 (inactive) in assay [5].
`O=C1c2ccccc2[C@](Cc2ccccc2I)(C(=O)NC2CC2)[C@H](c2ccc(CO)cc2)N1Cc1ccccc1`: the values for the composite z-score (in assay [1]; in the assay with XIP peptide (Xip251-270)) were 0.534 (inactive) and 0.63, respectively. The z-score in assay [2] is -0.35; in assay [3] it was -5.1 (inactive); in assay [4], 0.0675 (inactive); in assay [5] it was -0.345 (inactive).
In the case of `COCCOC(=O)N1C(=O)[C@@]2(c3cc(C#CCNC(N)=O)ccc31)[C@H](C(=O)NC[C@H](O)c1ccccc1)[C@H]1C(=O)O[C@H](c3ccccc3)[C@H](c3ccccc3)N1[C@@H]2c1ccccc1OCCO`, the composite z-score in assay [1] is 0.0808 (inactive); with XIP peptide (Xip251-270), 0.689. For the same molecule, the z-score in assay [2] is -0.411; in assay [3] it was -1.65 (inactive); in assay [4], 0.0441 (inactive); in assay [5], 0.0861 (inactive).
With `[N-]=[N+]=NCc1ccccc1C[C@]1(C(=O)NCC(O)CO)N=C(c2ccc(OCCCO)cc2)O[C@H]1c1ccccc1` (stereo partly specified), the composite z-score in assay [1] is 0.417 (inactive); in the assay with XIP peptide (Xip251-270) it was -0.148. Further, the z-score in assay [2] was -0.836; in assay [3], -6.51 (inactive); in assay [4], 0.112 (inactive); in assay [5], 0.377 (inactive).
As to `[N-]=[N+]=Nc1ccccc1[C@H]1OC(c2ccc(OCCCO)cc2)=N[C@@]1(Cc1ccccc1)C(=O)O`, the composite z-score is 0.387 (inactive) in assay [1] and 0.686 in the assay with XIP peptide (Xip251-270). Also, the z-score in assay [2] was -1.23; in assay [3], -5.18 (inactive); in assay [4], -0.48 (inactive); in assay [5], -0.822 (inactive).
On to `C=CC[C@@]1(C(=O)N(C)C)N=C(c2ccc(OCCCO)cc2)O[C@@H]1c1ccccc1N=[N+]=[N-]`, for which the composite z-score in assay [1] was 0.158 (inactive); with XIP peptide (Xip251-270) it was 0.888. In addition, the z-score in assay [2] is -2.09; in assay [3], -3.42 (inactive); in assay [4] it was 0.0664 (inactive); in assay [5], 0.157 (inactive).
Consider `COCCOC(=O)N1C(=O)[C@@]2(c3cc(C#CCCO)ccc31)[C@H](C(=O)Nc1nc3ccccc3s1)[C@H]1C(=O)O[C@H](c3ccccc3)[C@H](c3ccccc3)N1[C@@H]2c1ccc(OCCO)cc1`, for which the composite z-score in assay [1] is 0.886 (inactive); in the assay with XIP peptide (Xip251-270) it was 0.744. Further, the z-score in assay [2] was -1.12; in assay [3], 0.518 (inactive); in assay [4], -0.502 (inactive); in assay [5] it was -0.558 (inactive).
As for `CN1C(=O)C2C=CC(C(O)C3CC=CCC3)N(NC(=O)OC(C)(C)C)C2C1=O` (stereo unspecified), the composite z-score in assay [1] was 0.947 (inactive); in the assay with XIP peptide (Xip251-270), 0.539. The z-score in assay [2] is 0.849; in assay [3], -2.05 (inactive); in assay [4], 0.867 (inactive); in assay [5], 0.509 (inactive).
As for `COCCCNC(=O)[C@@]1(Cc2ccccc2)N=C(c2ccc(OCCCO)cc2)O[C@H]1c1ccccc1`, the composite z-score is 0.111 (inactive) in assay [1] and 0.752 in the assay on XIP peptide (Xip251-270). Also, the z-score in assay [2] is -2; in assay [3], -5.35 (inactive); in assay [4] it was 0.129 (inactive); in assay [5], 0.221 (inactive).
Consider `CCCC[C@@H]1C[C@H]1[C@@H](NC(=O)c1ccco1)c1ccc(C(=O)OC)cc1`, for which the composite z-score in assay [1] is -0.687 (inactive); in the assay with XIP peptide (Xip251-270), -0.16. The z-score in assay [2] is -0.941; in assay [3], 0.198 (inactive); in assay [4], 0.29 (inactive); in assay [5], 0.0944 (inactive).
Regarding `O=C1C2C=CC(C(O)c3c(F)cccc3Cl)N(Nc3ccccc3)C2C(=O)N1c1ccccc1` (stereo unspecified), the composite z-score in assay [1] was 0.469 (inactive); in the assay on XIP peptide (Xip251-270) it was 0.702. In addition, the z-score in assay [2] is -0.342; in assay [3], -3.25 (inactive); in assay [4], 0.653 (inactive); in assay [5], 0.683 (inactive).
As to `C=C(/C(=C/C[C@@H](OC(C)=O)c1ccc(OCCO)cc1)c1cnc2ccccc2c1)C(C)C`, the composite z-score was 0.174 (inactive) in assay [1] and 0.178 in the assay with XIP peptide (Xip251-270). For the same molecule, the z-score in assay [2] is -3; in assay [3] it was -4.09 (inactive); in assay [4], -1.03 (inactive); in assay [5], -0.163 (inactive).
Take `COCCOC(=O)N1C(=O)[C@@]2(c3cc(C#Cc4ccc(OC)cc4)ccc31)[C@H](C(N)=O)[C@H]1C(=O)O[C@H](c3ccccc3)[C@H](c3ccccc3)N1[C@@H]2c1ccccc1OCCO`: the values for the composite z-score (in assay [1]; with XIP peptide (Xip251-270)) were 1.85 (inactive) and 0.888, respectively. Further, the z-score is -2.04 in assay [2], -1.77 (inactive) in assay [3], -0.111 (inactive) in assay [4] and -0.559 (inactive) in assay [5].
`O=C1NC(=O)C2C1C=CC(C(O)Cc1ccccc1)N2Nc1ccc(Cl)cc1Cl` (stereo unspecified): the composite z-score was 0.0966 (inactive) in assay [1] and -0.474 in the assay on XIP peptide (Xip251-270). Also, the z-score in assay [2] was 0.17; in assay [3], -5.64 (inactive); in assay [4], 0.985 (inactive); in assay [5], 1.09 (inactive).
For `O=C1[C@H]2C=C(Br)[C@H](C[C@@H]2OCCCCO)[C@@]12CO2`, the values for the composite z-score (in assay [1]; in the assay with XIP peptide (Xip251-270)) were 0.091 (inactive) and 0.141, respectively. Besides, the z-score is -0.234 in assay [2], -1.71 (inactive) in assay [3], -0.0513 (inactive) in assay [4] and -0.265 (inactive) in assay [5].
In the case of `O=C1O[C@H](c2ccccc2)[C@H](c2ccccc2)N2[C@H]1[C@@H](C(=O)NC[C@H](O)c1ccccc1)[C@]1(C(=O)Nc3ccccc31)[C@H]2c1ccc(OCCO)cc1`, the composite z-score in assay [1] is 0.674 (inactive); in the assay on XIP peptide (Xip251-270), 0.809. Further, the z-score in assay [2] was 0.249; in assay [3], -5.01 (inactive); in assay [4] it was -0.0282 (inactive); in assay [5], 0.177 (inactive).
`CN(C)CCCC[C@@H]1NC(=O)[C@H]2C[C@@H](C(=O)NCCCCCNC(=O)CS)[C@@H](c3cccc(OCCO)c3)N2C1=O`: the composite z-score in assay [1] was 1.2 (inactive); in the assay with XIP peptide (Xip251-270) it was 0.567. The z-score in assay [2] was -0.103; in assay [3], -3.25 (inactive); in assay [4], -0.244 (inactive); in assay [5], -0.144 (inactive).
As to `O=C1OCCC/C=C\[C@H]2OC34C=CCN(CCN5CCOCC5)C(=O)[C@H]3N(CCCO)C(=O)[C@@H]4C12` (stereo partly specified), the values for the composite z-score (in assay [1]; with XIP peptide (Xip251-270)) were 0.976 (inactive) and -1.17, respectively. Moreover, the z-score in assay [2] was 0.211; in assay [3], -6.44 (inactive); in assay [4], 0.697 (inactive); in assay [5], 0.826 (inactive).
As to `O=C1OCCC/C=C\[C@H]2OC34C=CCN(Cn5nnc6ccccc65)C(=O)[C@H]3N(CCCCCCO)C(=O)[C@@H]4C12` (stereo partly specified), the composite z-score in assay [1] was -0.0221 (inactive); in the assay with XIP peptide (Xip251-270) it was -0.0976. For the same molecule, the z-score in assay [2] is -0.395; in assay [3], -4.38 (inactive); in assay [4], -0.471 (inactive); in assay [5], 0.832 (inactive).
Take `CC(C)c1ccc(NN2C(C(O)c3cc(C(F)(F)F)cc(C(F)(F)F)c3)C=CC3C(=O)N(c4ccccc4)C(=O)C32)cc1` (stereo unspecified): the composite z-score is 0.544 (inactive) in assay [1] and 0.641 with XIP peptide (Xip251-270). For the same molecule, the z-score was -0.764 in assay [2], -3.49 (inactive) in assay [3], 0.652 (inactive) in assay [4] and 0.417 (inactive) in assay [5].
`CS(=O)(=O)CCOC(=O)C1=CC(CCCO)=CC(c2ccc(CN3CCCC3)cc2)N(Cc2cc3c(cc2Br)OCO3)C=C1C(=O)OCCS(C)(=O)=O` (stereo unspecified): the composite z-score is 0.597 (inactive) in assay [1] and 0.732 in the assay on XIP peptide (Xip251-270). In addition, the z-score in assay [2] was -2.66; in assay [3], -0.776 (inactive); in assay [4], -1.45 (inactive); in assay [5], -0.549 (inactive).
With `O=C1NC(=O)C2C1C=CC(C(O)c1ccccc1)N2Nc1ccc(Cl)cc1Cl` (stereo unspecified), the values for the composite z-score (in assay [1]; in the assay with XIP peptide (Xip251-270)) were -0.0839 (inactive) and 0.812, respectively. The z-score was 0.416 in assay [2], -5.54 (inactive) in assay [3], -0.346 (inactive) in assay [4] and -0.621 (inactive) in assay [5].

The values above are taken from PubChem BioAssay.
